Each structure is given as a SMILES string.

The first assay has as its system RIPK2. Further details: species or system human, MV4-11 + K-562 + COLO205 + SK-N-BE2 + OVCAR-8. The conditions noted are these: read-out: apparent Kd; compound concentrations:100 nM and 1000 nM (sheet 'Samples'); n = 1.
For `Cc1cc(O)cc(C)c1/C=C/c1cncc(C(N)=O)c1` [GW435821X_KCGS], the potency estimated from few doses was 96.7 nM.

With `c1ccc(-c2n[nH]cc2-c2ccnc(-c3ccc(OCCN4CCOCC4)cc3)c2)nc1` [GW695874X], the potency estimated from few doses was 774 nM.

On to `Cl.c1ccc(-c2n[nH]cc2-c2ccnc(-c3ccc(CN4CCOCC4)cc3)c2)nc1` [GW776245A], for which the potency estimated from few doses is 1080 nM.

Take `c1ccc(-c2n[nH]cc2-c2ccnc(-c3ccc(OCCn4ccnc4)cc3)c2)nc1` [GW711782X]: the potency estimated from few doses was 801 nM.

Another assay relates to TGFBR1. More on the design: species or system human, MV4-11 + K-562 + COLO205 + SK-N-BE2 + OVCAR-8. As to conditions: read-out: apparent Kd; compound concentrations:100 nM and 1000 nM (sheet 'Samples'); n = 1.
With `O=C(c1ccc(-c2cc(-c3c[nH]nc3-c3ccccn3)ccn2)cc1)N1CCCC1` [GW792479X], the potency estimated from few doses was 118 nM.

For the molecule `Cc1cccc(-c2nc(C)cc(Nc3ccncc3)n2)n1` [GSK257997A], the potency estimated from few doses was 75.9 nM.

With `c1ccc(-c2n[nH]cc2-c2ccnc(-c3ccc(OCCN4CCOCC4)cc3)c2)nc1` [GW695874X], the potency estimated from few doses is 27.7 nM.

On to `Cl.c1ccc(-c2n[nH]cc2-c2ccnc(-c3ccc(CN4CCOCC4)cc3)c2)nc1` [GW776245A], for which the potency estimated from few doses was 51.8 nM.

As to `c1ccc(-c2n[nH]cc2-c2ccnc(-c3ccc(OCCn4ccnc4)cc3)c2)nc1` [GW711782X], the potency estimated from few doses was 82 nM.

For `COc1ccc(-c2cc(-c3c[nH]nc3-c3ccccn3)ccn2)cc1` [GW679410X], the potency estimated from few doses is 170 nM.

Regarding `O=C(c1ccc(-c2cc(-c3c[nH]nc3-c3ccccn3)ccn2)cc1)N1CCOCC1` [GW812171X], the potency estimated from few doses is 67.6 nM.

In another assay the test system is TGFBR2. More on the design: species or system human, MV4-11 + K-562 + COLO205 + SK-N-BE2 + OVCAR-8. As to conditions: read-out: apparent Kd; compound concentrations:100 nM and 1000 nM (sheet 'Samples'); n = 1.
Take `Cc1csc(-c2nc(Nc3ccncc3)c3ccccc3n2)n1` [GW869640X]: the potency estimated from few doses was 750 nM.

Turning to `c1ccc(-c2n[nH]cc2-c2ccnc(-c3ccc(OCCN4CCOCC4)cc3)c2)nc1` [GW695874X], the potency estimated from few doses was 758 nM.

Take `Cl.c1ccc(-c2n[nH]cc2-c2ccnc(-c3ccc(CN4CCOCC4)cc3)c2)nc1` [GW776245A]: the potency estimated from few doses is 1230 nM.

On to `c1ccc(-c2n[nH]cc2-c2ccnc(-c3ccc(OCCn4ccnc4)cc3)c2)nc1` [GW711782X], for which the potency estimated from few doses is 719 nM.

For `COc1ccc(-c2cc(-c3c[nH]nc3-c3ccccn3)ccn2)cc1` [GW679410X], the potency estimated from few doses is 1290 nM.

The test system of a further assay is TNIK. Further details: species or system human, MV4-11 + K-562 + COLO205 + SK-N-BE2 + OVCAR-8. As to conditions: read-out: apparent Kd; compound concentrations:100 nM and 1000 nM (sheet 'Samples'); n = 1.
With `Nc1nc(-c2cccc(Cl)c2)c(-c2ccc3ncccc3n2)s1` [GW780159X], the potency estimated from few doses is 2040 nM.

As to `Cc1cc(O)cc(C)c1/C=C/c1cncc(C(N)=O)c1` [GW435821X_KCGS], the potency estimated from few doses was 2400 nM.

For the molecule `O=C(Nc1n[nH]c2nc(-c3ccc(O)cc3)ccc12)C1CC1` [SB-710363], the potency estimated from few doses is 1630 nM.

As for `c1ccc(-c2n[nH]cc2-c2ccnc(-c3ccc(OCCN4CCOCC4)cc3)c2)nc1` [GW695874X], the potency estimated from few doses is 1170 nM.

For the molecule `c1ccc(-c2n[nH]cc2-c2ccnc(-c3ccc(OCCn4ccnc4)cc3)c2)nc1` [GW711782X], the potency estimated from few doses was 873 nM.

For `COc1ccc(-c2cc(-c3c[nH]nc3-c3ccccn3)ccn2)cc1` [GW679410X], the potency estimated from few doses is 1140 nM.

The values are drawn from PMC11062922 (Nature Chemical Biology, 2023).
